Results from publication PMC5540273 (PLoS ONE, 2017).

What was measured:
Conditions in all cases: concentration: 1 μM,replicates: in singlicate; n = 1
[1] = test system: TYK2(JH2domain-pseudokinase)
TYRO3 = test system: TYRO3
ULK1 = test system: ULK1
ULK2 = test system: ULK2
ULK3 = test system: ULK3
VEGFR2 = test system: T1, VEGFR2
T1 construct: gene KDR

VPS34 = test system: T2, VPS34
T2 construct: gene PIK3C3

VRK2 = test system: VRK2
WEE1 = test system: WEE1
WEE2 = test system: WEE2
WNK1 = test system: WNK1
WNK2 = test system: WNK2
WNK3 = test system: WNK3
WNK4 = test system: WNK4
YANK1 = test system: T3, YANK1
T3 construct: gene STK32A

YANK2 = test system: T4, YANK2
T4 construct: gene STK32B

YANK3 = test system: T5, YANK3
T5 construct: gene STK32C

YES = test system: T6, YES
T6 construct: gene YES1

YSK1 = test system: T7, YSK1
T7 construct: gene STK25

YSK4 = test system: T8, YSK4
T8 construct: gene MAP3K19
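Also: KINOMEscan kinase panel screen.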

## CN(c1ccccc1CNc1nc(Nc2ccc3c(c2)CC(=O)N3)ncc1C(F)(F)F)S(C)(=O)=O
[1]
  %Inh: 0%
TYRO3
  %Inh: 0%
ULK1
  %Inh: 71%
ULK2
  %Inh: 69%
ULK3
  %Inh: 40%
VEGFR2
  %Inh: 28%
VPS34
  %Inh: 0%
VRK2
  %Inh: 0%
WEE1
  %Inh: 0%
WEE2
  %Inh: 0%
WNK1
  %Inh: 0%
WNK2
  %Inh: 0%
WNK3
  %Inh: 0%
WNK4
  %Inh: 0%
YANK1
  %Inh: 11%
YANK2
  %Inh: 0%
YANK3
  %Inh: 0%
YES
  %Inh: 29%
YSK1
  %Inh: 11%
YSK4
  %Inh: 91.4%

## Cl.c1ccc(Oc2ccc(Nc3ccnc4cc(-c5ccc(CN6CCNCC6)o5)ccc34)cc2)nc1 [GW567142]
[1]
  %Inh: 10%
TYRO3
  %Inh: 0%
ULK1
  %Inh: 0%
ULK2
  %Inh: 16%
ULK3
  %Inh: 0%
VEGFR2
  %Inh: 25%
VPS34
  %Inh: 0%
VRK2
  %Inh: 0%
WEE1
  %Inh: 8%
WEE2
  %Inh: 0%
WNK1
  %Inh: 0%
WNK2
  %Inh: 16%
WNK3
  %Inh: 11%
WNK4
  %Inh: 0%
YANK1
  %Inh: 0%
YANK2
  %Inh: 0%
YANK3
  %Inh: 0%
YES
  %Inh: 70%
YSK1
  %Inh: 22%
YSK4
  %Inh: 30%

## CCNCC(Cc1ccccc1)NC(=O)c1cc(Br)c(-c2ccnc3[nH]ccc23)s1.Cl.Cl (centres unmarked) [GSK1383280]
[1]
  %Inh: 10%
TYRO3
  %Inh: 0%
ULK1
  %Inh: 0%
ULK2
  %Inh: 0%
ULK3
  %Inh: 8%
VEGFR2
  %Inh: 36%
VPS34
  %Inh: 0%
VRK2
  %Inh: 0%
WEE1
  %Inh: 0%
WEE2
  %Inh: 7%
WNK1
  %Inh: 0%
WNK2
  %Inh: 0%
WNK3
  %Inh: 9%
WNK4
  %Inh: 28%
YANK1
  %Inh: 23%
YANK2
  %Inh: 0%
YANK3
  %Inh: 11%
YES
  %Inh: 19%
YSK1
  %Inh: 18%
YSK4
  %Inh: 92.5%

## O=C(Nc1ccc(Oc2ccc3nc(NC(=O)C4CC4)cn3n2)c(F)c1)c1cccn(-c2ccccc2)c1=O
[1]
  %Inh: 0%
TYRO3
  %Inh: 74%
ULK1
  %Inh: 0%
ULK2
  %Inh: 0%
ULK3
  %Inh: 0%
VEGFR2
  %Inh: 98.2%
VPS34
  %Inh: 44%
VRK2
  %Inh: 0%
WEE1
  %Inh: 14%
WEE2
  %Inh: 0%
WNK1
  %Inh: 0%
WNK2
  %Inh: 0%
WNK3
  %Inh: 0%
WNK4
  %Inh: 0%
YANK1
  %Inh: 0%
YANK2
  %Inh: 0%
YANK3
  %Inh: 37%
YES
  %Inh: 45%
YSK1
  %Inh: 0%
YSK4
  %Inh: 0%

## FC(F)(F)c1cc(Br)cc(Nc2nccc(-c3cnn4ncccc34)n2)c1 [GW810578]
[1]
  %Inh: 89%
TYRO3
  %Inh: 0%
ULK1
  %Inh: 21%
ULK2
  %Inh: 20%
ULK3
  %Inh: 12%
VEGFR2
  %Inh: 40%
VPS34
  %Inh: 64%
VRK2
  %Inh: 4%
WEE1
  %Inh: 5%
WEE2
  %Inh: 70%
WNK1
  %Inh: 14%
WNK2
  %Inh: 25%
WNK3
  %Inh: 0%
WNK4
  %Inh: 0%
YANK1
  %Inh: 0%
YANK2
  %Inh: 0%
YANK3
  %Inh: 25%
YES
  %Inh: 0%
YSK1
  %Inh: 0%
YSK4
  %Inh: 64%

## Cl.Nc1n[nH]c2cc(-c3ccccn3)ccc12 [GSK2189892]
[1]
  %Inh: 0%
TYRO3
  %Inh: 0%
ULK1
  %Inh: 50%
ULK2
  %Inh: 47%
ULK3
  %Inh: 0%
VEGFR2
  %Inh: 0%
VPS34
  %Inh: 10%
VRK2
  %Inh: 0%
WEE1
  %Inh: 4%
WEE2
  %Inh: 0%
WNK1
  %Inh: 0%
WNK2
  %Inh: 5%
WNK3
  %Inh: 0%
WNK4
  %Inh: 0%
YANK1
  %Inh: 2%
YANK2
  %Inh: 0%
YANK3
  %Inh: 0%
YES
  %Inh: 7%
YSK1
  %Inh: 8%
YSK4
  %Inh: 5%

## CC(C)S(=O)(=O)N1CCN(Cc2ccc3c(c2)nc(NC(=O)c2ccsc2)n3C[C@H](O)c2ccccc2)CC1 [GW635815]
[1]
  %Inh: 8%
TYRO3
  %Inh: 31%
ULK1
  %Inh: 82%
ULK2
  %Inh: 60%
ULK3
  %Inh: 92.1%
VEGFR2
  %Inh: 3%
VPS34
  %Inh: 18%
VRK2
  %Inh: 11%
WEE1
  %Inh: 29%
WEE2
  %Inh: 6%
WNK1
  %Inh: 3%
WNK2
  %Inh: 0%
WNK3
  %Inh: 18%
WNK4
  %Inh: 0%
YANK1
  %Inh: 1%
YANK2
  %Inh: 0%
YANK3
  %Inh: 5%
YES
  %Inh: 86%
YSK1
  %Inh: 0%
YSK4
  %Inh: 90.6%

## NC(=O)Nc1sc(-c2ccc(F)cc2)cc1C(N)=O [GW789449]
[1]
  %Inh: 100%
TYRO3
  %Inh: 16%
ULK1
  %Inh: 32%
ULK2
  %Inh: 40%
ULK3
  %Inh: 55%
VEGFR2
  %Inh: 19%
VPS34
  %Inh: 22%
VRK2
  %Inh: 0%
WEE1
  %Inh: 30%
WEE2
  %Inh: 11%
WNK1
  %Inh: 0%
WNK2
  %Inh: 0%
WNK3
  %Inh: 2%
WNK4
  %Inh: 0%
YANK1
  %Inh: 4%
YANK2
  %Inh: 0%
YANK3
  %Inh: 0%
YES
  %Inh: 0%
YSK1
  %Inh: 0%
YSK4
  %Inh: 82%

## CN(c1cccc(CNc2nc(Nc3ccc4c(c3)CC(=O)N4)ncc2C(F)(F)F)c1)S(C)(=O)=O
[1]
  %Inh: 0%
TYRO3
  %Inh: 0%
ULK1
  %Inh: 72%
ULK2
  %Inh: 45%
ULK3
  %Inh: 40%
VEGFR2
  %Inh: 37%
VPS34
  %Inh: 0%
VRK2
  %Inh: 12%
WEE1
  %Inh: 0%
WEE2
  %Inh: 0%
WNK1
  %Inh: 0%
WNK2
  %Inh: 0%
WNK3
  %Inh: 0%
WNK4
  %Inh: 0%
YANK1
  %Inh: 0%
YANK2
  %Inh: 0%
YANK3
  %Inh: 0%
YES
  %Inh: 3%
YSK1
  %Inh: 0%
YSK4
  %Inh: 96.8%

## COc1cc2c(Nc3ccc(NC(=O)c4ccccc4)cc3)ncnc2cc1OCCCN1CCOCC1 [GSK301329]
[1]
  %Inh: 0%
TYRO3
  %Inh: 13%
ULK1
  %Inh: 7%
ULK2
  %Inh: 0%
ULK3
  %Inh: 13%
VEGFR2
  %Inh: 6%
VPS34
  %Inh: 2%
VRK2
  %Inh: 0%
WEE1
  %Inh: 19%
WEE2
  %Inh: 9%
WNK1
  %Inh: 1%
WNK2
  %Inh: 31%
WNK3
  %Inh: 12%
WNK4
  %Inh: 0%
YANK1
  %Inh: 14%
YANK2
  %Inh: 0%
YANK3
  %Inh: 10%
YES
  %Inh: 46%
YSK1
  %Inh: 6%
YSK4
  %Inh: 12%

## COC(=O)Nc1nc2cc(Oc3ccc(NC(=O)Nc4cc(C(F)(F)F)ccc4Cl)cc3)ccc2[nH]1.Cl [GW697465]
[1]
  %Inh: 30%
TYRO3
  %Inh: 3%
ULK1
  %Inh: 17%
ULK2
  %Inh: 0%
ULK3
  %Inh: 10%
VEGFR2
  %Inh: 64%
VPS34
  %Inh: 35%
VRK2
  %Inh: 4%
WEE1
  %Inh: 8%
WEE2
  %Inh: 11%
WNK1
  %Inh: 8%
WNK2
  %Inh: 11%
WNK3
  %Inh: 49%
WNK4
  %Inh: 48%
YANK1
  %Inh: 0%
YANK2
  %Inh: 0%
YANK3
  %Inh: 13%
YES
  %Inh: 29%
YSK1
  %Inh: 4%
YSK4
  %Inh: 84%

## Cc1nnc(-c2ccc3occ(-c4ccc(S(C)=O)cc4)c3n2)o1 (centres unmarked)
[1]
  %Inh: 0%
TYRO3
  %Inh: 0%
ULK1
  %Inh: 0%
ULK2
  %Inh: 0%
ULK3
  %Inh: 0%
VEGFR2
  %Inh: 0%
VPS34
  %Inh: 17%
VRK2
  %Inh: 0%
WEE1
  %Inh: 0%
WEE2
  %Inh: 21%
WNK1
  %Inh: 0%
WNK2
  %Inh: 0%
WNK3
  %Inh: 0%
WNK4
  %Inh: 0%
YANK1
  %Inh: 0%
YANK2
  %Inh: 0%
YANK3
  %Inh: 16%
YES
  %Inh: 0%
YSK1
  %Inh: 7%
YSK4
  %Inh: 0%

## COC(=O)c1cccc(NC(=O)NC2CCN(c3ccnc(Nc4cc(OC)c(OC)c(OC)c4)n3)C2)c1 (centres unmarked) [GSK1379767]
[1]
  %Inh: 18%
TYRO3
  %Inh: 0%
ULK1
  %Inh: 0%
ULK2
  %Inh: 0%
ULK3
  %Inh: 58%
VEGFR2
  %Inh: 15%
VPS34
  %Inh: 0%
VRK2
  %Inh: 25%
WEE1
  %Inh: 8%
WEE2
  %Inh: 0%
WNK1
  %Inh: 0%
WNK2
  %Inh: 24%
WNK3
  %Inh: 49%
WNK4
  %Inh: 39%
YANK1
  %Inh: 12%
YANK2
  %Inh: 0%
YANK3
  %Inh: 0%
YES
  %Inh: 0%
YSK1
  %Inh: 16%
YSK4
  %Inh: 0%

## c1ccc(Oc2ccc(Nc3ccnc4ccc(-c5ccccn5)cc34)cc2)cc1 [GW407034]
[1]
  %Inh: 15%
TYRO3
  %Inh: 0%
ULK1
  %Inh: 49%
ULK2
  %Inh: 0%
ULK3
  %Inh: 5%
VEGFR2
  %Inh: 0%
VPS34
  %Inh: 0%
VRK2
  %Inh: 0%
WEE1
  %Inh: 15%
WEE2
  %Inh: 0%
WNK1
  %Inh: 20%
WNK2
  %Inh: 25%
WNK3
  %Inh: 20%
WNK4
  %Inh: 51%
YANK1
  %Inh: 12%
YANK2
  %Inh: 0%
YANK3
  %Inh: 30%
YES
  %Inh: 55%
YSK1
  %Inh: 0%
YSK4
  %Inh: 7%

## CS(=O)(=O)c1cccc(CNc2nc(Nc3ccc4c(c3)[C@@H]3C[C@@H]4CNC3=O)ncc2C(F)(F)F)c1
[1]
  %Inh: 0%
TYRO3
  %Inh: 0%
ULK1
  %Inh: 89%
ULK2
  %Inh: 77%
ULK3
  %Inh: 99.9%
VEGFR2
  %Inh: 98.1%
VPS34
  %Inh: 0%
VRK2
  %Inh: 37%
WEE1
  %Inh: 2%
WEE2
  %Inh: 30%
WNK1
  %Inh: 0%
WNK2
  %Inh: 0%
WNK3
  %Inh: 0%
WNK4
  %Inh: 0%
YANK1
  %Inh: 0%
YANK2
  %Inh: 0%
YANK3
  %Inh: 0%
YES
  %Inh: 0%
YSK1
  %Inh: 0%
YSK4
  %Inh: 98.5%

## N#Cc1cccc(C(=O)NC2CCN(c3ccnc(Nc4ccc(F)cc4)n3)C2)c1 (centres unmarked) [GSK1379708]
[1]
  %Inh: 12%
TYRO3
  %Inh: 0%
ULK1
  %Inh: 7%
ULK2
  %Inh: 0%
ULK3
  %Inh: 0%
VEGFR2
  %Inh: 0%
VPS34
  %Inh: 0%
VRK2
  %Inh: 0%
WEE1
  %Inh: 12%
WEE2
  %Inh: 6%
WNK1
  %Inh: 0%
WNK2
  %Inh: 0%
WNK3
  %Inh: 12%
WNK4
  %Inh: 76%
YANK1
  %Inh: 2%
YANK2
  %Inh: 0%
YANK3
  %Inh: 10%
YES
  %Inh: 0%
YSK1
  %Inh: 0%
YSK4
  %Inh: 16%
